# Screening data as filed in PubChem BioAssay.
# This is a sample that favours compounds with a hit; in the whole collection about 2.3% have one here.
# GSTO1 counter = blocks human GSTO1 in RBBP9 counter-screen | P78417 | recombinant GSTO1, activity-based probe fluorescence polarization | inhibition, % at 5.96 µM | 300,000 tested, 1.1% active;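 active = inhibition above the campaign mean inhibition plus 3 SD, cut at about 35% in these data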;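 also: 0% = GSTO1-1 with DMSO and 100% = wells lacking GSTO1-1 enzyme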
# Target sequence (P78417 whole entry, looked up): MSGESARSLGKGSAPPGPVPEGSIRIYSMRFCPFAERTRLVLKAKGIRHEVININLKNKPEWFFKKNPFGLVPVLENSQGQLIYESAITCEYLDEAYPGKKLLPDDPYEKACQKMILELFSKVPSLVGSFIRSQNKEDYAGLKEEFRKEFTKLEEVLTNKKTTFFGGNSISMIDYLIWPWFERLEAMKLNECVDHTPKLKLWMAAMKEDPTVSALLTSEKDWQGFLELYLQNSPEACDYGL
# Fam108B counter = blocks mouse Fam108B hydrolase in RBBP9 counter-screen; inhibition, % at 9.51 µM; 300,000 tested, 0.33% active; AID 1947; recombinant Fam108B, FP-Rh probe fluorescence polarization;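 active = inhibition above the screen mean inhibition plus 3 SD, computed separately per campaign, cut at about 18% in these data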;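 also: inhibitors lower polarization as less probe binds the enzyme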
# PME-1 inh = PME-1 (human) inhibition | recombinant PME-1, FP-Rh probe fluorescence polarization | inhibition, % at 5.9 µM | 320,000 tested, 0.53% active | AID 2130;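 active = inhibition above the campaign mean of all compounds plus 3 SD, cut at about 26% in these data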;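 also: competitive labeling of PME-1 active site by serine hydrolase directed probe; 0% = PME-1 with DMSO and 100% = wells lacking PME-1 enzyme; inhibitors block probe labeling so polarization falls and inhibition rises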
# Target sequence (Q9Y570 whole entry, looked up): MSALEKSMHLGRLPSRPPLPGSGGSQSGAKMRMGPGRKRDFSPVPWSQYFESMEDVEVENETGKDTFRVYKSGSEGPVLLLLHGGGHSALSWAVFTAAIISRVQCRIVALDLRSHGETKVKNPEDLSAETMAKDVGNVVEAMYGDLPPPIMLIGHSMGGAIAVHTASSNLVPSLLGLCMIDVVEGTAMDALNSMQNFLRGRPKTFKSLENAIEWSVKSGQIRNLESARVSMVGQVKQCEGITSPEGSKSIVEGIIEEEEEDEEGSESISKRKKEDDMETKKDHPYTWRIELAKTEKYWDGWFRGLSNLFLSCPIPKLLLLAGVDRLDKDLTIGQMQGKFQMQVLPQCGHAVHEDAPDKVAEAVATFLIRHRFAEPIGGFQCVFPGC
# pPAFAH FP inh = pPAFAH (human) enzyme inhibition. recombinant pPAFAH, FP-rhodamine probe fluorescence polarization. 330,000 tested, 1.5% active. AID 463082. inhibition, % at 3.39 µM. Q13093;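 active = inhibition above the mean inhibition across the screen plus 3 SD, cut at about 25% in these data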;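 also: inhibitors block binding of the rhodamine activity-based probe so polarization drops; 0% = enzyme with DMSO and 100% = wells lacking pPAFAH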
# PAD4 FP inh = PAD4 (human) enzyme inhibition. recombinant PAD4, RCA probe fluorescence polarization. Q9UM07. AID 485272. inhibition, % at 6.36 µM. 330,000 tested, 0.41% active;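 active = percent inhibition above a cutoff equal to the mean of all tested compounds plus 3 SD, cut at about 15% in these data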;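 also: 0% = PAD4 with RCA probe and DMSO and 100% = probe without PAD4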
# GSTO1 inh conf = GSTO1 (human) inhibition, confirmation. shares compounds with GSTO1 counter. recombinant GSTO1, probe fluorescence polarization. inhibition, % at 5.96 µM. 2,400 tested, 54% active. AID 2176;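 active = inhibition above the primary screen's cutoff, its mean inhibition plus 3 SD, cut at about 35% in these data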;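 also: loss of polarization as inhibitors block binding of rhodamine sulfonate ester activity probe; 0% = GSTO1 with DMSO and 100% = wells lacking GSTO1 enzyme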
# GSTO1 ABPP inh = GSTO1 (human) inhibition by gel ABPP | 130 tested, 30% active | shares compounds with GSTO1 counter | AID 463110 | inhibition, % at 1 µM | recombinant GSTO1, gel ABPP SE-Rh probe fluorescence;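 active = inhibition of the enzyme GSTO1 above about 75%, limit read from the data; inactive = inhibition below that limit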
# The depositor's hits bear a star; / = not tested or not shown.
SMILES,GSTO1 counter,Fam108B counter,PME-1 inh,pPAFAH FP inh,PAD4 FP inh,GSTO1 inh conf,others
COC(CN(C(=O)CCl)C(C(=O)NC1CCCCC1)c1ccc(C)cc1)OC (stereo unspecified),93*,3,1,3,2,91*,GSTO1 ABPP inh=61
NC(=O)C1CCN(C(=O)c2ccc3c(=O)n(Cc4ccco4)c(SCc4ccc([N+](=O)[O-])cc4)nc3c2)CC1,-9,15,11,7,-3,/,
CCS(=O)(=O)NCc1ccc2[nH]c3c(c2c1)CCCC3,46*,6,16,2,-15,60*,
O=C(N/N=C/c1c[nH]c2ccccc12)c1ccc(O)c(O)c1,40*,-3,10,9,0,11,
Cc1ccc(S(=O)(=O)N(CC2CO2)c2ccccc2[N+](=O)[O-])cc1 (stereo unspecified),78*,-4,1,1,-4,93*,GSTO1 ABPP inh=28
COc1ccc2c(Cl)c(C(=O)NN3CCN(C)CC3)sc2c1,-2,4,6,7,-6,/,
COc1cccc(N(C(=O)CCl)C(C(=O)NCCc2ccccc2)c2cccs2)c1 (stereo unspecified),94*,-4,-5,2,11,95*,GSTO1 ABPP inh=75*
CCOC(=O)N1CCN(CC(=O)Nc2ccc(F)cc2F)CC1,43*,0,6,-1,-1,10,
O=C(CSc1nnc(CNc2ccccc2)o1)c1ccc2c(c1)OCCO2,40*,-2,4,4,1,30,
COc1ccc(C2CC(=O)N3CN(Cc4ccco4)CSC3=C2C#N)cc1 (stereo unspecified),15,-2,-1,1,-2,/,
O=C(O)c1cccc(Cn2c(Cl)c(/C=N/Nc3ccccc3)sc2=O)c1,50*,8,8,27*,3,65*,
COc1ccc(S(=O)(=O)Nc2ccc(O)c3ccccc23)cc1,70*,4,9,15,7,9,
COC(=O)c1ccccc1NCc1cc(=O)oc2cc(O)c(O)cc12,43*,3,-8,82*,9,10,
CC1(O)C(=O)C=C2C=C(c3ccsc3)OC=C2C1=O (stereo unspecified),46*,11,2,42*,1,25,
CCc1ccc(C2NC(=S)NC3=C2C(=O)CC(C)(C)C3)cc1 (stereo unspecified),6,5,-4,2,2,/,
COCC(C)OC(=O)c1c(N)n(CC(C)C)c2nc3ccccc3nc12 (stereo unspecified),45*,-1,-3,1,-18,2,
CCc1ccc(NC(=O)CCS(=O)(=O)c2ccc(Cl)cc2)cc1,3,2,-1,-3,5,/,
Cc1cc(OCC(=O)NCCCN2CCCC2=O)c2c(C)c(C)c(=O)oc2c1,-3,2,0,7,0,/,
O=C(Cc1ccc(Cl)cc1)Nc1ccccc1C(=O)N1CCCCC1,5,-2,1,2,0,/,
Cc1cc(S(=O)(=O)NC(C)c2nnc3ccccn23)ccc1Br (stereo unspecified),/,/,/,3,-1,/,
CC(=O)N1CCN(CC(=O)Nc2ccccc2Sc2ccccc2)CC1,3,-1,0,-1,4,/,
O=C(N=Nc1c(O)[nH]c2ccccc12)c1ccccc1NS(=O)(=O)c1cccs1,-68,13,3,9,-2,/,
Cc1ccc(S(=O)(=O)N2CCCCC2)cc1NC(=O)CNC(C)c1ccc(Cl)c(Cl)c1 (stereo unspecified),/,/,6,18,4,/,
Nc1nc(SCc2ccc(Br)cc2)n[nH]1,-4,2,4,4,0,/,
COc1cc(/C=C2\S/C(=N/S(=O)(=O)c3ccccc3)NC2=O)c([N+](=O)[O-])cc1OC,38*,-1,6,18,-15,31,
SMILES,GSTO1 counter,Fam108B counter,PME-1 inh,pPAFAH FP inh,PAD4 FP inh,GSTO1 inh conf,others
N/N=C(/Cc1nc2ccccc2[nH]1)c1ccc([N+](=O)[O-])cc1,15,5,3,-1,-4,/,
Cc1cc(Nc2cc(C(=O)O)ccc2C)n2ncnc2n1,7,1,8,1,4,/,
CN(C)c1nc(Cl)nc(N(C#N)CCOc2ccccc2)n1,44*,-1,0,3,-1,69*,
COCCNC(=O)NC1(C(F)(F)F)Oc2ccc(Cl)cc2O1 (stereo unspecified),38*,2,2,0,2,5,
C/C(=C/c1oc2ccc(O)cc2c1[N+](=O)[O-])N(C)C,51*,2,7,16,-2,9,
COc1ccc(NC(=O)CSCC(=O)N(C)CC(=O)Nc2cccc3ccccc23)cc1,4,2,-3,2,5,/,
Oc1ccc(O)c(/C(=N/Nc2ccccc2)c2ccccc2)c1,40*,5,3,44*,-15,6,
COCCn1c(SCC(=O)N2CCCCCC2)nnc1-c1ccco1,39*,5,-1,2,-10,7,
CC(=O)Oc1c(Cl)c(N2CCOCC2)c(OC(C)=O)c2ccccc12,44*,1,6,2,-5,9,
COc1ccc(OCc2nnc(SCC(=O)Nc3cccc(C(C)=O)c3)o2)cc1,/,/,3,3,-3,/,
O=[N+]([O-])c1ccc(N/N=C/c2ccccc2)c(F)c1,-6,11,11,7,-1,/,
COC(=O)[C@@H](Cc1c[nH]c2ccccc12)NC(=O)c1ccc2c(c1)OCO2,-1,0,-3,8,0,/,
COc1ccc(N2C3=C(CC4=C2CC(C)(C)CC4=O)C(=O)CC(C)(C)C3)cc1,15,-6,3,6,-2,/,
CCOc1ccc(N(CCCCO)C(=S)NC(=O)c2ccc(C)c(Br)c2)cc1,47*,-5,3,2,-4,11,
Cc1cc(C)c[n+](C2=C([O-])c3ccccc3C(=O)/C2=N\S(=O)(=O)c2cccs2)c1,81*,5,9,10,-16,88*,
CN1CCC(NC(=O)c2cccc(Oc3ccccc3)c2)CC1,63*,3,3,2,-2,6,
OCc1c[nH]c2ccccc12,5,9,1,2,-1,/,
CCc1nc(N2CCN(C(=O)CCl)CC2)c2c3c(sc2n1)CC(C)CC3 (stereo unspecified),63*,-2,2,2,2,79*,GSTO1 ABPP inh=51
O=C1C(NS(=O)(=O)c2ccc(Br)cc2)=C(N2CCCCC2)C(=O)c2ccccc21,42*,0,11,11,-15,12,
O=C(O)CN1C(=O)/C(=C\c2cccc(OCc3ccccc3)c2)SC1=S,40*,4,2,-22,1,30,
